Screens deposited in PubChem by National Center for Advancing Translational Sciences (NCATS).
TDP1 cell noCPT: qHTS for Inhibitors of human tyrosyl-DNA phosphodiesterase 1 (TDP1): qHTS in cells in absence of CPT; DT40 Tdp1-/- hTDP1 cells, no CPT, ATP luminescence, 48 h; Potency, µM (highest dose often 46.2 µM), for inactives: top-dose activity change, negative = growth inhibition, hits mostly inhibitors; actives 15% (n = 420,000); AID 686978, 2013; further: potency means the concentration at half of the fitted maximal effect; on the % scale 0 is the no-effect control and ±100 the full control effect; nearly all actives have a fitted effect of over 55% in size
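Seeded 400 DT40-hTDP1 cells/well (vehicle DMSO, no 20 nM CPT); pinned compounds; ≥48 hr at 37 °C; CellTiter-Glo luminescence as viability measure.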
MCF10A rerep: induces DNA re-replication in MCF 10a normal breast cells | Potency, µM (titrated, usually from 46.1 µM), for inactives: at the highest dose activity, positive = re-replication, most hits filed as activators | actives 2.9% (n = 350,000) | MCF 10A DNA re-replication, Hoechst nuclear intensity, 48 h; further: potency means the concentration at half of the fitted maximal effect; % of control where 0% means no effect; nearly all actives have a fitted effect of over 50% in size
IL-1B inflam inh: inflammasome signaling inhibition, IL-1 beta readout. actives 4.7% (n = 360,000). activity change, % at 57.5 µM. THP-1 LPS/ATP IL-1B secretion, AlphaLISA, 16 h; hits give low values; in the data active means activity change below about -50%; inconclusive means mostly about -30% to -49%; further: on the % scale 0 is the no-effect control and ±100 the full control effect
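Secreted IL-1B measured by AlphaLISA bead assay after 16 h compound exposure of THP-1 cells; compounds (final up to 57.5 uM) added 1 h before LPS (250 ng/mL) and ATP (1.25 mM) stimulation; lower signal means less secretion.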
TDP1 cell CPT: DT40-hTDP1 cell growth loss with CPT; chicken DT40 Tdp1-/-;hTDP1 cells + 20 nM CPT, ATP luminescence, 48 h; Potency, µM (titrated, usually from 46.2 µM), without a hit: top-dose activity change, negative = growth inhibition, hits mostly inhibitors; actives 12% (n = 420,000); AID 686979; further: potency means the concentration at half of the fitted maximal effect; on the % scale 0 is the no-effect control and ±100 the full control effect; nearly all actives have a fitted effect of over 55% in size
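Cell growth measured by CellTiter-Glo luminescence after a minimum 48 h, 37 C compound exposure with 20 nM CPT in Tdp1-knockout DT40 cells stably expressing hTDP1, seeded 400/well; qHTS titration format.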
Chronic BCR inh: inhibitors of chronic active B-cell receptor signaling. actives 0.05% (n = 340,000). AID 493014. Potency, µM (titrated, usually from 46.1 µM), for the others: at the highest dose activity change, negative = inhibition, usual class: inhibitors. ABC-DLBCL IkBa-CBG/CBR reporter, luminescence ratio, 4 h; active means well fitted inhibition curve with a large enough effect in the signal ratio, with a control signal flat, not every such curve was filed as active; inconclusive means small, poorly fitted or top-dose-only effect, or effect the other way, or a change in a side signal; the % refers to the signal ratio;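 further: potency means the concentration at half of the fitted maximal effect; plate controls were basal doxycycline-induced cells for no effect and cells given 10 µM MG132 for full effect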
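Compounds up to 46 uM were incubated four hours with TMD8 cells whose green CBG68 luciferase is fused to IkappaBalpha; red CBR luminescence normalised the signal, and concentration-effect curves were fitted to fusion, red and ratio data.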
SW480 rereplic: inducers of DNA re-replication in SW480 colon cancer cells; SW480 DNA re-replication, Hoechst DNA content imaging, 48 h; Potency, µM (titrated, usually from 46.1 µM), without a hit: at the highest dose re-replication activation, usual class: activators; actives 1.8% (n = 340,000); AID 624297; further: potency means the concentration at half of the fitted maximal effect; % of control where 0% means no effect; nearly all actives have a fitted effect of over 55% in size
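DNA re-replication was detected as more nuclei of elevated Hoechst intensity after 48 hr exposure to compound (23 nL pinned per well of 250 cells).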
Active calls of the source: *. Rows were chosen to be rich in hits. Some 19% of all compounds tested hit in one or more screens of this group. Unless noted, the call rests on the fitted dose curve; in most records, active means well fitted curve in the direction sought with a large enough effect; inconclusive means small, poorly fitted or top-dose-only effect, or another doubt; inactive means no such curve, though single readings can be large; an effect the other way counts as inactive or inconclusive.

C[C@@]12C(=O)N(CC3CCCO3)CC(=O)N1[C@H]1c3cc(Cl)ccc3OC[C@@H]1[C@@H]2c1ccccc1 (stereo not given in full) was read as TDP1 cell noCPT 14.6µM*, MCF10A rerep 31.1%, IL-1B inflam inh -16.3, TDP1 cell CPT 23.1µM*, Chronic BCR inh inconclusive and SW480 rereplic -13.0%.
`CC(C)OCCCNC(=O)C(=O)Nc1c2c(nn1-c1ccccc1)CS(=O)(=O)C2` gave TDP1 cell noCPT -16.2%, TDP1 cell CPT -4.6% and Chronic BCR inh -29.7%.
CCOC(=O)[C@H]1[C@H]2COc3ccccc3[C@@H]2N2C(=O)CN(Cc3ccc(C)cc3)C(=O)[C@@]12C was read as TDP1 cell noCPT -11.0%, MCF10A rerep 0.6%, IL-1B inflam inh -5.0, TDP1 cell CPT 2.0%, Chronic BCR inh 0.7% and SW480 rereplic 8.1%.
`Cc1cccc(C)c1NC(=O)c1cc(S(=O)(=O)N2CCCc3ccccc32)ccc1F` gave TDP1 cell noCPT 4.11µM*, TDP1 cell CPT 10.3µM* and Chronic BCR inh 0.2%.
For CCOC(=O)c1cccc(NC(=O)CS(=O)(=O)Cc2nc(-c3cccc(OC)c3)oc2C)c1 the results were TDP1 cell noCPT inconclusive, MCF10A rerep 4.7%, IL-1B inflam inh -17.9, TDP1 cell CPT inconclusive, Chronic BCR inh -6.3% and SW480 rereplic 3.9%.
Screening Cc1ccc(Nc2nc(N)nc(-c3oc4ccccc4c3C)n2)cc1 returned TDP1 cell noCPT 0.058µM*, MCF10A rerep inconclusive, IL-1B inflam inh 53.6, TDP1 cell CPT 0.206µM*, Chronic BCR inh inconclusive and SW480 rereplic inconclusive.
Cc1ccc(NC(=O)CCCn2c(=O)c3cccn3c3ccccc32)c(C)c1 was read as TDP1 cell noCPT 14.6µM* and TDP1 cell CPT 14.6µM*.
`COc1ccc2c(C)cc(SCc3c(C)noc3C)nc2c1` gave TDP1 cell noCPT inconclusive, MCF10A rerep 11.6µM*, IL-1B inflam inh -12.6, TDP1 cell CPT inconclusive, Chronic BCR inh inconclusive and SW480 rereplic inconclusive.
Screening COc1ccc(-c2cn3cccnc3n2)cc1NC(=O)C1CC1 returned TDP1 cell noCPT 3.8%, MCF10A rerep -2.0%, IL-1B inflam inh 6.3, TDP1 cell CPT 0.5%, Chronic BCR inh -14.4% and SW480 rereplic -0.2%.
Screening Cc1ccc([C@H]2N[C@]3(CCCN(Cc4ccc(Br)cc4)C3=O)[C@H]3C(=O)N(Cc4ccccc4)C(=O)[C@@H]23)cc1 returned TDP1 cell noCPT 29.1µM*, IL-1B inflam inh -15.0 and TDP1 cell CPT 20.6µM*.
`COc1cccc(NC(=O)C2(C)CCN2C(=O)CCc2ccc(Cl)cc2Cl)c1` (stereo not given) gave TDP1 cell noCPT inconclusive, IL-1B inflam inh -19.9 and TDP1 cell CPT inconclusive.
CCOc1ccc(NC(=O)CN(C)C(=O)c2cc(-c3ccc(OC)cc3)nc3ccccc23)cc1OCC was read as TDP1 cell noCPT 14.6µM*, MCF10A rerep 16.4µM*, IL-1B inflam inh -3.8, TDP1 cell CPT inconclusive, Chronic BCR inh 5.3% and SW480 rereplic 2.8%.
Screening Cc1cccc(C)c1NC(=O)CN1C(=O)NC(C)(C2CC2)C1=O (stereo not given) returned TDP1 cell noCPT 4.5%, MCF10A rerep -2.8%, IL-1B inflam inh 15.6, TDP1 cell CPT 8.6%, Chronic BCR inh -0.5% and SW480 rereplic -6.7%.
CC(OC(=O)Cn1cnc2c1c(=O)n(C)c(=O)n2C)C(=O)NC(C)c1ccc(Cl)cc1Cl (stereo not given) was read as TDP1 cell noCPT -28.2%, MCF10A rerep 1.8%, IL-1B inflam inh 11.7, TDP1 cell CPT inconclusive, Chronic BCR inh 2.1% and SW480 rereplic 5.0%.
Screening COc1ccc(Nc2cc(C)c3ccccc3n2)cc1 returned TDP1 cell noCPT inconclusive, MCF10A rerep 7.6%, IL-1B inflam inh -96.6*, TDP1 cell CPT -29.5%, Chronic BCR inh inconclusive and SW480 rereplic 8.3%.
`Cc1ccc(C(=O)N2CCNC(=O)C2CC(=O)Nc2ccccc2)cc1` (stereo not given) gave TDP1 cell noCPT 14.7%, MCF10A rerep -3.6%, IL-1B inflam inh -10.9, TDP1 cell CPT -5.6%, Chronic BCR inh -0.9% and SW480 rereplic -8.2%.
CCCCCCSc1ccc([C@@H]2[C@H]3C(=O)N(CC)C(=O)[C@H]3[C@]3(C(=O)OC)CCCN23)cc1 was read as TDP1 cell noCPT inconclusive, MCF10A rerep inconclusive, IL-1B inflam inh -1.5, TDP1 cell CPT 20.6µM*, Chronic BCR inh 0.3% and SW480 rereplic -18.7%.
Screening CCCCOc1cccc(C(=O)Nc2cccc3ccc(C)nc23)c1 returned TDP1 cell noCPT 23.1µM* and TDP1 cell CPT inconclusive.
`Cn1nnnc1SCC(=O)Nc1ccc(S(=O)(=O)N2CCOCC2)cc1` gave TDP1 cell noCPT 22.6%, MCF10A rerep 2.2%, IL-1B inflam inh -8.6, TDP1 cell CPT 0.0%, Chronic BCR inh -0.8% and SW480 rereplic 1.8%.
`Cc1ccc(OCCn2c(C)nc3ccccc32)cc1` gave TDP1 cell noCPT inconclusive, MCF10A rerep inconclusive, IL-1B inflam inh inconclusive, TDP1 cell CPT inconclusive, Chronic BCR inh 0.1% and SW480 rereplic 17.0%.
Screening O=C(CSCc1nc2ccccc2[nH]1)Nc1ccccc1 returned TDP1 cell noCPT 2.2%, MCF10A rerep -4.2%, IL-1B inflam inh 0.0, TDP1 cell CPT -7.2%, Chronic BCR inh -1.6% and SW480 rereplic 0.1%.
Screening O=C(c1ccc2c(c1)N(Cc1ccc(F)cc1)C(=O)c1ccccc1S2(=O)=O)N1CCCC1 returned TDP1 cell noCPT 16.4µM* and TDP1 cell CPT 23.1µM*.
For CCN(CC)S(=O)(=O)c1ccc(-n2c(=O)c(C(C)C)c(C)n2C)cc1 the results were TDP1 cell noCPT inconclusive, MCF10A rerep 19.6%, IL-1B inflam inh 2.9, TDP1 cell CPT -20.2%, Chronic BCR inh 6.2% and SW480 rereplic -25.1%.
